Reference: PubChem BioAssay AID602296 (Broad Institute, 2012)
Hit rate of the full screen: of about 2,000 compounds, about 190 (9.5%) were called active. Not shown: some 14% with an inconclusive outcome.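 The calls were made as follows: active = fitted activation curve crossing 40% at a concentration no higher than the sample's top valid tested dose; inconclusive = flat fitted curve at 30% to 70% activation, or poor curve fit; inactive = signal decrease, flat curve within 30%, or the rest.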 The list is a sample of the results.

Test: sustained heat shock response element induction – cell-based, mouse, luciferase, cherry-pick, dose, confirmation (AID 602296);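 also: test compounds applied by themselves with no MG132 co-treatment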
Details: NIH3T3-HGL HSF-1 response element luciferase, 48 h; series mostly up to 26 µM; activation: at the top concentration

activation, inactive:
CCOC(=O)CC(NC(=O)C1c2ccccc2Oc2ccccc21)c1ccccc1Cl (configuration not stated) -4.99%
COc1cccc(-c2c(C#N)c(N)nc3c2c(C)nn3-c2ccccc2)c1O -40.7%
O=C(COC(=O)/C=C/c1cccc([N+](=O)[O-])c1)NCc1ccco1 -2.07%
CN(C)c1ccc(C(CNC(=O)c2ccccc2)c2c[nH]c3ccccc23)cc1 (configuration not stated) -28.5%
CCOC(=O)CC1C(=O)NCCN1S(=O)(=O)c1cc(Cl)c(Cl)cc1Cl (configuration not stated) 9.36%
O=C(CCC1CCCC1)N=C1SC2CS(=O)(=O)CC2N1c1ccccc1F (configuration not stated) 0.463%
S=c1nc(SCc2ccccc2)[nH]c2ccccc12 2.98%
O=C(Nc1ccc(OCC(F)(F)C(F)F)c(C(F)(F)F)c1)c1ccccc1O -78.6%
CC(C)N(Cc1ccccc1)C(=O)COC(=O)/C=C/c1cnc2ccccc2n1 10.3%
CCN(CCCNC(=O)CCCN1C(=O)COc2ccc(C)cc21)c1cccc(C)c1 -34.6%
Cc1ccc(C)c(NC(=O)CS(=O)(=O)c2cn(C)c3ccccc23)c1 -5.97%
Cc1ccc(NC2OC(CO)C(O)C2O)cc1[N+](=O)[O-] (configuration not stated) 5.31%
COc1cccc(/C=N/Nc2ccc([N+](=O)[O-])cn2)c1O -99.1%
CCCC(=O)O/N=C(\c1ccccc1)c1ccncc1 -17.2%
COc1ccc(C)cc1NC(=O)CSc1nnc(COc2ccc(Cl)cc2)n1Cc1ccco1 -95.2%
Cc1nc2ccccc2n1CC(O)COCC1CC=CCC1 (configuration not stated) -34.1%
Cc1cccc(-[n+]2c(C)cc(C)c3c(=O)[nH]c(=O)[nH]c32)c1 2.83%
O=C1CSC(=S)N1/N=C/c1cccc(C(F)(F)F)c1 19%
CN(C)CCCCNCCCNC(=O)/C=N\O 12.4%
CN(c1cccc(NC(=O)CN(c2cccc(Cl)c2)S(=O)(=O)c2ccc(Cl)cc2)c1)S(C)(=O)=O -55.2%
CC1CN(C(=O)CS(=O)(=O)Cc2ccccc2)CC(C)O1 (configuration not stated) 5.95%
Cc1ccc(C(=O)/C=C/c2cc(Br)cc(Br)c2O)o1 2.94%
Cc1c(-n2cc(C(=O)c3ccccc3O)cc(C#N)c2=O)c(=O)n(-c2ccccc2)n1C 11.6%
O=C(/C=C/c1ccc(Cl)cc1Cl)N(Cc1ccccc1)C1CCS(=O)(=O)C1 (configuration not stated) -14.7%
OCC1(Cc2cccc(C(F)(F)F)c2)CCN(Cc2cc3ccccc3o2)CC1 -20.1%
Cc1ccc(S(=O)(=O)c2c(N)n(-c3ccccc3)c3nc4ccccc4nc23)cc1 8.69%
CN(CC(=O)Nc1ccccc1Cl)CC(=O)Nc1c(F)cccc1F -16%
